Assay results published in PubChem BioAssay (EPA / NIEHS).
The source made the active and inactive calls. The calls were made as follows: active = hit-call score of the fitted dose curve at least 0.9, where 1 is the maximum; inactive = score below 0.9.

What was measured:
[1] = ATG_GRE_CIS: Attagene CIS-FACTORIAL HepG2 Assay for human Glucocorticoid Response Elements (GRE) (AID 2282947); details: HepG2 GRE cis-reporter, Attagene multiplex mRNA; actives raise or lower the signal
In short: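 Cells (HepG2) bearing transfected cis-promoter reporter transcription units were treated with chemical for 24 hours. Reporter mRNA was measured via RT-PCR with capillary electrophoresis, and activity was fitted in both directions relative to DMSO.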

[2] = ATG_ISRE_CIS: Attagene CIS-FACTORIAL HepG2 Assay for human Interferon Regulatory Factor 1 (IRF1) binding to an Interferon-Stimulated Response Element (ISRE) (AID 2282948); details: HepG2 ISRE cis-reporter (Attagene), mRNA transcription readout; actives raise or lower the signal
In short: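 Endogenous transcription factor activity read as reporter transcript abundance via RT-PCR and capillary electrophoresis. HepG2 cells transiently transfected, 24 h chemical exposure. Gain or loss fitted against DMSO baseline.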

[3] = ATG_M_32_CIS: Attagene CIS-FACTORIAL HepG2 Assay for M32 Transcription Factor (Internal Marker) (AID 2282949); details: HepG2 Attagene cis-factorial M32 reporter, mRNA; actives raise or lower the signal;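 also: background control marker of the multiplexed CIS panel rather than a real target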
In short: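 HepG2 transfectants (cis-regulated reporter transcription units) dosed 24 h. Reporter mRNA by RT-PCR plus CE, analysed as gain or loss relative to DMSO.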

[4] = molecular target: Hypoxia-inducible factor 1-alpha (Homo sapiens) (UniProt Q16665); experiment: ATG_HIF1a_CIS: Attagene CIS-FACTORIAL HepG2 Assay for human Hypoxia Inducible Factor 1 (HIF1A) (AID 2282951); details: HepG2 Attagene cis-factorial HIF1a reporter transcription; actives raise or lower the signal
In short: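 Activity is fitted in both directions relative to DMSO. Reporter transcripts are read by RT-PCR, fluorescent primer extension and capillary electrophoresis after 24 h chemical treatment. The cells are HepG2 carrying transiently transfected cis-element-driven reporter units responding to endogenous factors.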

[5] = molecular target: Hepatocyte nuclear factor 6 (Homo sapiens) (UniProt Q9UBC0); experiment: ATG_HNF6_CIS: Attagene CIS-FACTORIAL HepG2 Assay for human Hepatocyte Nuclear Factor 6 (HNF6) (AID 2282952); details: HepG2 Attagene cis-factorial HNF6 reporter transcription; actives raise or lower the signal
In short: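 Activity values derive from bidirectional fitting against DMSO of reporter mRNA levels, measured by capillary electrophoresis of labelled RT-PCR products from HepG2 cells exposed 24 h.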

[6] = molecular target: Heat shock factor protein 1 (Homo sapiens) (UniProt Q00613); experiment: ATG_HSE_CIS: Attagene CIS-FACTORIAL HepG2 Assay for human Heat Shock Transcription Factor 1 (HSE) (AID 2282953); details: HepG2 HSE cis-reporter, Attagene RNA transcription; actives raise or lower the signal
In short: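 Liver-derived HepG2 cells carry transiently introduced multiple reporter units governed by cis promoters. Reporter RNA measured 24 h post-dose through reverse transcription, PCR amplification, fluorescent labelling and capillary electrophoresis, normalised to DMSO.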

[7] = ATG_MRE_CIS: Attagene CIS-FACTORIAL HepG2 Assay for human Metal Responsive Element (MRE) (AID 2282954); details: HepG2 MRE cis-reporter transcription, Attagene multiplex; actives raise or lower the signal
In short: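 Cells were transfected with cis-promoter reporter transcription units, then dosed for 24 h. RNA was reverse-transcribed, amplified, fluorescently labelled and resolved by capillary electrophoresis, and activity was fitted in both directions relative to DMSO.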

[8] = ATG_PBREM_CIS: Attagene CIS-FACTORIAL HepG2 Assay for human Phenobarbital-responsive Enhancer Module (PBREM) (AID 2282955); details: HepG2 PBREM cis-reporter, Attagene multiplexed transcription; actives raise or lower the signal
In short: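 Endogenous transcription factor activity was read from reporter transcripts in transiently transfected human HepG2 liver cells after 24 h dosing. RT-PCR products were fluorescently labelled, HpaI-cut and sized by capillary electrophoresis; activity fitted bidirectionally against DMSO baseline.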

[9] = ATG_M_06_CIS: Attagene CIS-FACTORIAL HepG2 Assay for M06 Transcription Factor (Internal Marker) (AID 2282950); details: HepG2 Attagene CIS-FACTORIAL M06 internal marker reporter; actives raise or lower the signal
In short: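 Cells (HepG2, transiently carrying cis-driven reporter units) receive chemical for 24 h before RNA isolation. Reporter cDNA is PCR-amplified, FAM-labelled by primer extension, HpaI-digested and sized on a capillary analyser.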

Hypoxia-inducible factor 1-alpha (Homo sapiens), sequence (Q16665 whole entry, looked up): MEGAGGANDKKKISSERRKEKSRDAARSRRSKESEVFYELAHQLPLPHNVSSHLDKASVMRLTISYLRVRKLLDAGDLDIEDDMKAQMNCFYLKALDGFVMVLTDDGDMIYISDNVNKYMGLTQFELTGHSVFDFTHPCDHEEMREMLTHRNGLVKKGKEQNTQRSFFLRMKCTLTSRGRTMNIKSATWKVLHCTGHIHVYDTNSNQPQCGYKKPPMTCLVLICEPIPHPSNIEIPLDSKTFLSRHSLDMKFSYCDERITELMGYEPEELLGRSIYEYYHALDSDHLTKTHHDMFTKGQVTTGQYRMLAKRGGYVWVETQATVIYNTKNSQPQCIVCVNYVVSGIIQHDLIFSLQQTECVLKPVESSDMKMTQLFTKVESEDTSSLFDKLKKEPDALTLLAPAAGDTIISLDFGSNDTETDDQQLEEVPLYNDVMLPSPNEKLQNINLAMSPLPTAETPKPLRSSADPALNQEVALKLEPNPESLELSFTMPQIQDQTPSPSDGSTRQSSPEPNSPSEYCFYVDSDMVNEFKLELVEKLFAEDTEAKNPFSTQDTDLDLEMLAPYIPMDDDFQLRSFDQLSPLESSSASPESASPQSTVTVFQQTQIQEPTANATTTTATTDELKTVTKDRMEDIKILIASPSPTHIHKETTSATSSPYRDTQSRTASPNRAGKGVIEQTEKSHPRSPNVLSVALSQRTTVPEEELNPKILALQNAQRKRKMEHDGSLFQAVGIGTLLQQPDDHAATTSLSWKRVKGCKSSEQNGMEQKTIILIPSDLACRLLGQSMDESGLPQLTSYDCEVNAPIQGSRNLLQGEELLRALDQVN
Hepatocyte nuclear factor 6 (Homo sapiens), sequence (Q9UBC0 whole entry, looked up): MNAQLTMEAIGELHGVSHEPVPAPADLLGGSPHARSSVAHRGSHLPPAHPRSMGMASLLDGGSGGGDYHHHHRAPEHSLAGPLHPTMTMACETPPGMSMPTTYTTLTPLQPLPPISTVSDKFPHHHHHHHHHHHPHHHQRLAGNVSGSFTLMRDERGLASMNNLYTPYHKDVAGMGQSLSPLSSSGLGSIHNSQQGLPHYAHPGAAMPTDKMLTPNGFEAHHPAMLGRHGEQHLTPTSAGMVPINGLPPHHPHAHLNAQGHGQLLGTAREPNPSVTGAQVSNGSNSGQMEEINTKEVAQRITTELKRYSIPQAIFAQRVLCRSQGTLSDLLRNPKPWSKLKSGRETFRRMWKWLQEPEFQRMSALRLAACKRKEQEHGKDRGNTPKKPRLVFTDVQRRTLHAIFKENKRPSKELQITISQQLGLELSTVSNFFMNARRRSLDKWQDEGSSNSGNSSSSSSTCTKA
Heat shock factor protein 1 (Homo sapiens), sequence (Q00613 whole entry, looked up): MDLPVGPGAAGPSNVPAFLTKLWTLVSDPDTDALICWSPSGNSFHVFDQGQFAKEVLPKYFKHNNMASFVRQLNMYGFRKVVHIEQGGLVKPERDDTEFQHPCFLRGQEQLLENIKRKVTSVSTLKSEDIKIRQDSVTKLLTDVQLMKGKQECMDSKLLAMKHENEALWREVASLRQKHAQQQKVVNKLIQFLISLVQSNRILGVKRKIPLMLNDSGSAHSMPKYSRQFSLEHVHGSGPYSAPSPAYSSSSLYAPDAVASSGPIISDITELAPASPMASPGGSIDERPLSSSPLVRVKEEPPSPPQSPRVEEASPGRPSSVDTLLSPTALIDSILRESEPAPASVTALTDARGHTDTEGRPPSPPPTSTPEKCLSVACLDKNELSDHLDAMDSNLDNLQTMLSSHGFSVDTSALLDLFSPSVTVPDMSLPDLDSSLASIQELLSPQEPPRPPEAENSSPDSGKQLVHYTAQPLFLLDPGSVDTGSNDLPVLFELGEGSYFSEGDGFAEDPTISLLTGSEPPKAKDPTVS

Row | Compound | AC50 [1] | outcome [2] | outcome [3] | AC50 [4] | outcome [5] | AC50 [6] | AC50 [7] | outcome [8] | outcome [9] | outcome [4] | outcome [6] | outcome [7] | AC50 [8] | AC50 [2]
1 | CC(C)C1=CC2=CC[C@@H]3[C@](C)(CCC[C@@]3(C)C(=O)O)[C@H]2CC1 | 119 µM (active) | inactive | inactive | 100 µM (active) | inactive | 145 µM (active) | 106 µM (active) | inactive |  |  |  |  |  | 
2 | CC(=O)c1ccc2c(c1)CCCC2 |  | inactive | inactive |  | inactive |  |  | inactive | inactive | inactive | inactive | inactive |  | 
3 | CC(C)CCCC(C)CC=O (centres undefined) |  |  | inactive |  | inactive |  |  |  | inactive | inactive | inactive | inactive |  | 
4 | O=C(OCC1CCC2OC2C1)C1CCC2OC2C1 (centres undefined) |  | inactive | inactive |  | inactive |  |  | inactive | inactive | inactive | inactive | inactive |  | 
5 | Cc1cc(C)c(C)c(O)c1 |  | inactive | inactive |  | inactive |  |  | inactive | inactive | inactive | inactive | inactive |  | 
6 | Cc1c(C)c([N+](=O)[O-])c(C(C)(C)C)c([N+](=O)[O-])c1C |  |  | inactive |  | inactive |  |  | inactive | inactive | inactive | inactive | inactive |  | 
7 | CCN(Cc1cccc(S(=O)(=O)O)c1)c1ccc(C(=C2C=CC(=[N+](CC)Cc3cccc(S(=O)(=O)[O-])c3)C=C2)c2ccccc2)cc1 |  | inactive | inactive |  |  | 83 µM (active) |  | inactive | inactive | inactive |  | inactive |  | 
8 | CC(CC=O)c1ccccc1 (centres undefined) |  |  | inactive |  | inactive |  | 104 µM (active) | inactive |  | inactive | inactive |  |  | 
9 | COC(=O)/C=C\C(=O)O |  | inactive | inactive |  | inactive |  |  | inactive |  | inactive |  | inactive |  | 
10 | C=C(C)[C@H]1CC=C(C)CC1 |  | inactive | inactive |  | inactive |  |  | inactive | inactive |  | inactive | inactive |  | 
11 | CC(C)=CCC[C@H](C)CCO |  |  | inactive |  | inactive |  |  |  | inactive | inactive | inactive | inactive |  | 
12 | CCCCCCC1(C)CCC(=O)O1 (centres undefined) |  | inactive | inactive |  | inactive |  |  | inactive | inactive | inactive | inactive | inactive |  | 
13 | O=C1CCCC(=O)O1 |  | inactive | inactive |  |  |  |  | inactive | inactive | inactive | inactive | inactive |  | 
14 | N#[N+]c1ccc2c(S(=O)(=O)[O-])cccc2c1O |  | inactive | inactive |  |  |  |  | inactive | inactive | inactive | inactive | inactive |  | 
15 | O=S1(=O)OC(c2ccc(O)cc2)(c2ccc(O)cc2)c2ccccc21 |  | inactive | inactive |  |  |  |  | inactive |  |  | inactive | inactive |  | 
16 | CCOc1ccc(N)c([N+](=O)[O-])c1 |  |  | inactive |  | inactive |  |  | inactive | inactive | inactive | inactive | inactive |  | 
17 | O=S(=O)(Oc1ccc(Cl)cc1Cl)c1ccccc1 |  | inactive | inactive |  | inactive |  | 32.8 µM (active) |  | inactive |  | inactive |  | 7.97 µM (active) | 
18 | CC(=O)C=CC1C(C)=CCC(C)C1(C)C (centres undefined) |  |  | inactive |  | inactive |  |  | inactive | inactive | inactive | inactive | inactive |  | 
19 | COc1c2ccoc2cc2oc(=O)ccc12 |  | inactive | inactive |  | inactive |  |  | inactive | inactive | inactive | inactive | inactive |  | 
20 | CC/C=C\CCOC(=O)CCCCC |  |  | inactive |  | inactive |  |  | inactive | inactive | inactive | inactive | inactive |  | 
21 | C1=Cc2ccccc2C1 |  | inactive | inactive |  | inactive |  |  | inactive |  | inactive | inactive | inactive |  | 

Row | Compound | AC50 [1] | outcome [2] | outcome [3] | AC50 [4] | outcome [5] | AC50 [6] | AC50 [7] | outcome [8] | outcome [9] | outcome [4] | outcome [6] | outcome [7] | AC50 [8] | AC50 [2]
22 | COc1ccc(-c2coc3cc(O)ccc3c2=O)cc1 |  | inactive | inactive |  |  |  |  |  | inactive | inactive |  | inactive |  | 
23 | COc1ccc(NC(C)=O)cc1N |  | inactive | inactive |  | inactive |  |  | inactive | inactive | inactive | inactive | inactive |  | 
24 | CC1=CC[C@H](C(C)C)C=C1 |  | inactive | inactive |  |  |  | 66.3 µM (active) | inactive | inactive | inactive | inactive |  |  | 
25 | CC(=O)Nc1ccc2c(c1)Cc1cc(NC(C)=O)ccc1-2 |  | inactive | inactive |  | inactive |  |  | inactive | inactive | inactive | inactive | inactive |  | 
26 | CC1=NC(C)OC1C (centres undefined) |  |  | inactive |  | inactive | 160 µM (active) |  | inactive | inactive | inactive |  | inactive |  | 100 µM (active)
27 | Cc1cccc(C(=O)O)c1 |  | inactive | inactive |  | inactive |  |  | inactive |  | inactive | inactive | inactive |  | 
28 | O=C1CCCC1 |  | inactive | inactive |  |  |  |  |  | inactive | inactive | inactive | inactive |  | 
29 | CCc1ccc2c(c1)C(=O)c1ccccc1C2=O |  | inactive | inactive |  | inactive |  |  | inactive | inactive | inactive | inactive | inactive |  | 
30 | N#CCc1ccc(Cl)cc1Cl |  |  | inactive |  | inactive |  |  | inactive | inactive | inactive | inactive | inactive |  | 
31 | CCC(C)OC(=O)c1ccc(O)cc1 (centres undefined) |  | inactive | inactive |  | inactive |  |  | inactive | inactive | inactive | inactive | inactive |  | 
32 | COc1ccc(C(Cl)=C(c2ccc(OC)cc2)c2ccc(OC)cc2)cc1 |  | inactive | inactive |  | inactive |  |  | inactive |  | inactive | inactive | inactive |  | 
33 | O=c1c2ccccc2oc2ccccc12 |  | inactive | inactive |  | inactive |  |  | inactive | inactive | inactive |  | inactive |  | 
34 | CCCCC/C=C\C/C=C\CCCCCCCC(=O)OC |  |  | inactive |  | inactive | 153 µM (active) |  | inactive | inactive | inactive |  | inactive |  | 80.7 µM (active)
35 | N[C@H]1C(O)O[C@H](CO)[C@H](O)[C@@H]1O (some centres undefined) |  | inactive | inactive |  | inactive |  |  | inactive | inactive |  | inactive | inactive |  | 
36 | O=C1C(N(CO)C(=O)NCO)N(CO)C(=O)N1CO (centres undefined) |  | inactive | inactive |  | inactive |  |  | inactive | inactive | inactive | inactive | inactive |  | 
37 | C=CC(=O)NC(C)(C)CS(=O)(=O)O |  | inactive | inactive |  | inactive |  |  | inactive | inactive | inactive | inactive | inactive |  | 
38 | CCN(CC#N)c1cccc(C)c1 |  |  | inactive |  | inactive |  |  | inactive | inactive | inactive | inactive | inactive |  | 
39 | CCO[Si](CCCN=C=O)(OCC)OCC |  | inactive | inactive |  | inactive |  |  | inactive | inactive | inactive | inactive | inactive |  | 
40 | CC(C)(C)C(=O)CCc1ccc(Cl)cc1 |  | inactive | inactive |  |  |  |  | inactive | inactive | inactive | inactive | inactive |  | 
41 | O=CN1CCCCC1 |  | inactive | inactive |  | inactive |  |  | inactive | inactive | inactive | inactive | inactive |  | 
